The values below come from PubChem BioAssay (EPA / NIEHS).

As a reminder, the AC50 is the concentration at which the activity in the assay is half-maximal.

Read-out in test [1]: TIMP metallopeptidase inhibitor 1 (TIMP1), TIMP1 (gene 7076)
The test is described as follows: BSK_hDFCGF_TIMP1: BioMAP Diversity Plus: hDFCGF Assay for TIMP metallopeptidase inhibitor 1 (TIMP1) Biomarker Activity (AID 2283062). Conditions: primary human foreskin fibroblasts; actives raise or lower the signal. The method, boiled down:
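Bidirectional curve fitting against DMSO baseline yielded this endpoint, based on ELISA detection of TIMP-1 in primary human foreskin fibroblasts exposed to compound for 24 h.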

Read-out in test [2]: Monokine induced gamma interferon (MIG), CXCL9 (gene 4283)
Nature of the test: BSK_hDFCGF_MIG: BioMAP Diversity Plus: hDFCGF Assay for Monokine induced gamma interferon (MIG) Biomarker Activity (AID 2283063). The conditions noted are these: primary human foreskin fibroblasts; actives raise or lower the signal. In a few lines:
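Endpoint derived by bidirectional fitting relative to DMSO; MIG quantified via ELISA in primary human foreskin fibroblasts harvested 24 h after dosing.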

Read-out in test [3]: Matrix Metallopeptidase 1 (MMP1), MMP1 (gene 4312)
The test is described as follows: BSK_hDFCGF_MMP1: BioMAP Diversity Plus: hDFCGF Assay for Matrix Metallopeptidase 1 (MMP1) Biomarker Activity (AID 2283064). The conditions noted are these: primary human foreskin fibroblasts; actives raise or lower the signal. The method, boiled down:
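MMP1 levels quantified by ELISA 24 h after dosing human dermal fibroblast cultures, with parallel SRB total-protein staining for overt cytotoxicity. Data fitted in both directions against DMSO baseline.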

Read-out in test [4]: Vascular cell adhesion molecule 1 (VCAM1), VCAM1 (gene 7412)
Nature of the test: BSK_hDFCGF_VCAM1: BioMAP Diversity Plus: hDFCGF Assay for Vascular cell adhesion molecule 1 (VCAM1) Biomarker Activity (AID 2283065).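 On AC50: VCAM-1 protein level quantified by ELISA after 24 h chemical exposure.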 The conditions noted are these: primary human foreskin fibroblasts; actives raise or lower the signal. The method, boiled down: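 Measured after 24 h chemical treatment of primary human skin fibroblasts, VCAM-1 was detected by ELISA and concentration-response analysed in both directions versus DMSO vehicle.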

Read-out in test [5]: Plasminogen activator inhibitor-1 (PAI1), SERPINE1 (gene 5054)
Nature of the test: BSK_hDFCGF_PAI1: BioMAP Diversity Plus: hDFCGF Assay for Plasminogen activator inhibitor-1 (PAI1) Biomarker Activity (AID 2283066). The conditions noted are these: primary human foreskin fibroblasts; actives raise or lower the signal. In a few lines:
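Human skin fibroblast cultures receive chemical for 24 h before PAI-1 is measured by ELISA; signal changes are fitted bidirectionally against DMSO-treated wells.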

Read-out in test [6]: Intercellular Adhesion Molecule 1 (ICAM1), ICAM1 (gene 3383)
The test is described as follows: BSK_KF3CT_ICAM1: BioMAP Diversity Plus: KF3CT Assay for Intercellular Adhesion Molecule 1 (ICAM1) Biomarker Activity (AID 2283067). The conditions noted are these: primary human keratinocytes with fibroblasts; actives raise or lower the signal. In a few lines: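 Bidirectional curve fitting against a DMSO baseline was applied to ICAM-1 ELISA signal from primary human skin co-cultures harvested 24 h after treatment, with SRB staining of parallel wells for overt cytotoxicity.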

Read-out in test [7]: Interferon-gamma inducible Protein 10 (IP10), CXCL10 (gene 3627)
Nature of the test: BSK_KF3CT_IP10: BioMAP Diversity Plus: KF3CT Assay for Interferon-gamma inducible Protein 10 (IP10) Biomarker Activity (AID 2283068). The conditions noted are these: primary human keratinocytes with fibroblasts; actives raise or lower the signal. In a few lines:
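Signal is secreted/surface IP-10 by ELISA in a human primary skin co-culture of keratinocytes and foreskin fibroblasts, taken 24 h post-dosing; DMSO served as negative control.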

Test [8] is described as follows: BSK_KF3CT_SRB: Viability Assessment in the BioMAP Diversity Plus: KF3CT Assay (AID 2283069).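 Further: total protein by sulforhodamine B staining as a cytotoxicity measure; read 24 h after compound addition.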 Conditions: primary human keratinocytes with fibroblasts. In a few lines: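 Cytotoxicity was gauged by SRB staining (0.1% SRB, 10% TCA fixation, 560 nm) of parallel cultures at 24 h. The cells were primary human skin keratinocytes co-cultured with fibroblasts, and activity was fitted in both directions against DMSO.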

Read-out in test [9]: Interleukin-1 alpha (IL1a), IL1A (gene 3552)
Nature of the test: BSK_KF3CT_IL1a: BioMAP Diversity Plus: KF3CT Assay for Interleukin-1 alpha (IL1a) Biomarker Activity (AID 2283070). Conditions: primary human keratinocytes with fibroblasts; actives raise or lower the signal. In a few lines:
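IL-1a was detected by ELISA 24 h after chemical treatment of a co-culture of human skin keratinocytes and foreskin fibroblasts. Gain or loss of signal was fitted against the DMSO baseline.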

Read-out in test [10]: TIMP metallopeptidase inhibitor 2 (TIMP2), TIMP2 (gene 7077)
The test is described as follows: BSK_KF3CT_TIMP2: BioMAP Diversity Plus: KF3CT Assay for TIMP metallopeptidase inhibitor 2 (TIMP2) Biomarker Activity (AID 2283071). Conditions: primary human keratinocytes with fibroblasts; actives raise or lower the signal. In a few lines: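 Measurements come from ELISA detection of TIMP-2 at 24 hours in a dosed human keratinocyte and foreskin fibroblast co-culture. DMSO serves as negative control and baseline.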

Read-out in test [11]: Transforming growth factor beta 1 (TGFb1), TGFB1 (gene 7040)
Nature of the test: BSK_KF3CT_TGFb1: BioMAP Diversity Plus: KF3CT Assay for Transforming growth factor beta 1 (TGFb1) Biomarker Activity (AID 2283072). Conditions: primary human keratinocytes with fibroblasts; actives raise or lower the signal. In a few lines: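 TGF-b1 ELISA on a 24 h dosed co-culture of human keratinocytes and foreskin fibroblasts; cytotoxicity tracked in parallel cultures by SRB staining.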

Read-out in test [12]: C-C motif chemokine 2 (Homo sapiens) (UniProt P13500)
Nature of the test: BSK_KF3CT_MCP1: BioMAP Diversity Plus: KF3CT Assay for Monocyte Chemoattractant Protein 1 (MCP1/CCL2) Biomarker Activity (AID 2283073). Conditions: primary human keratinocytes with fibroblasts; actives raise or lower the signal. In a few lines: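 Biomarker MCP-1 is measured by ELISA in primary human keratinocytes co-cultured with foreskin fibroblasts, 24 h after chemical treatment; DMSO serves as the negative control and activity baseline.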

Read-out in test [13]: Matrix Metallopeptidase 9 (MMP9), MMP9 (gene 4318)
Nature of the test: BSK_KF3CT_MMP9: BioMAP Diversity Plus: KF3CT Assay for Matrix Metallopeptidase 9 (MMP9) Biomarker Activity (AID 2283074).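 On AC50: MMP9 protein level quantified by ELISA in the co-culture.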 The conditions noted are these: primary human keratinocytes with fibroblasts; actives raise or lower the signal. In a few lines: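 MMP-9 quantified by ELISA after 24 h chemical treatment of primary human skin keratinocyte/fibroblast co-cultures; gain or loss fitted against DMSO, with parallel SRB staining (0.1% SRB, 560 nm) for overt cytotoxicity.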

Read-out in the next test: CD40, CD40 (gene 958)
Nature of the test: BSK_LPS_CD40: BioMAP Diversity Plus: LPS Assay for CD40 Biomarker Activity (AID 2283076). Conditions: primary human HUVEC with PBMC; actives raise or lower the signal. The method, boiled down:
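Using a multiplexed primary human co-culture (umbilical vein endothelium plus PBMC), CD40 was read by ELISA 24 h after dosing, with cytotoxicity tracked by sulforhodamine B staining of parallel cultures and activity fitted bidirectionally versus DMSO.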

Read-out in test [14]: E-selectin (Homo sapiens) (UniProt P16581)
Nature of the test: BSK_LPS_Eselectin: BioMAP Diversity Plus: LPS Assay for Eselectin Biomarker Activity (AID 2283077). The conditions noted are these: primary human HUVEC with PBMC; actives raise or lower the signal. In a few lines:
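Dose chemical onto LPS-driven HUVEC/PBMC co-culture; after 24 h, run ELISA for E-selectin; fit up- and down-going responses relative to DMSO control.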

Read-out in test [15]: Interleukin-8 (IL8), CXCL8 (gene 3576)
The test is described as follows: BSK_LPS_IL8: BioMAP Diversity Plus: LPS Assay for Interleukin-8 (IL8) Biomarker Activity (AID 2283078). Conditions: primary human HUVEC with PBMC; actives raise or lower the signal. In a few lines: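 In this LPS system, chemical-treated human umbilical vein endothelium/PBMC co-cultures were harvested at 24 h for IL-8 ELISA.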

Test [16] can be described thus: BSK_LPS_SRB: Viability Assessment in the BioMAP Diversity Plus: LPS Assay (AID 2283079).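 Further: total protein by sulforhodamine B absorbance as a cytotoxicity measure; measured one day after compound addition; fitted in both directions against DMSO so loss or gain of signal counts.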 The conditions noted are these: primary human HUVEC with PBMC. The method, boiled down:
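Cytotoxicity endpoint in human endothelial–PBMC co-culture: 24 h exposure, then SRB (0.1%) staining, 560 nm read.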

Read-out in test [17]: Interleukin-1 alpha (IL1a), IL1A (gene 3552)
The test is described as follows: BSK_LPS_IL1a: BioMAP Diversity Plus: LPS Assay for Interleukin-1 alpha (IL1a) Biomarker Activity (AID 2283080). The conditions noted are these: primary human HUVEC with PBMC; actives raise or lower the signal. In a few lines:
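Primary human HUVEC and PBMC co-culture stimulated with LPS is dosed and harvested at 24 h. Both increases and decreases in ELISA-measured IL-1a are scored relative to DMSO.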

Read-out in test [18]: Monocyte Chemoattractant Protein-1 (MCP1), CCL2 (gene 6347)
The test is described as follows: BSK_LPS_MCP1: BioMAP Diversity Plus: LPS Assay for Monocyte Chemoattractant Protein-1 (MCP1) Biomarker Activity (AID 2283081).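 On AC50: secreted MCP-1 protein quantified by ELISA in culture supernatant.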 Conditions: primary human HUVEC with PBMC; actives raise or lower the signal. The method, boiled down: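 Values derive from bidirectional fitting against DMSO of ELISA-measured MCP-1 in a human primary endothelial and mononuclear cell co-culture, 24 h after chemical addition under LPS activation.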

Read-out in test [19]: urokinase plasminogen activator (uPA), PLAU (gene 5328)
Nature of the test: BSK_KF3CT_uPA: BioMAP Diversity Plus: KF3CT Assay for urokinase plasminogen activator (uPA) Biomarker Activity (AID 2283075). Conditions: primary human keratinocytes with fibroblasts; actives raise or lower the signal. The method, boiled down: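 ELISA read-out of uPA 24 h after dosing human skin keratinocytes co-cultured with foreskin fibroblasts. Signal change fitted both ways relative to DMSO; sulforhodamine B on parallel cultures marks overt cytotoxicity.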

Calls of active or inactive are those of the source. How the source made its calls: active means hit-call score of the fitted dose curve at least 0.9, where 1 is the maximum; inactive means score below 0.9.

Chain of E-selectin (Homo sapiens) (P16581 whole entry, looked up): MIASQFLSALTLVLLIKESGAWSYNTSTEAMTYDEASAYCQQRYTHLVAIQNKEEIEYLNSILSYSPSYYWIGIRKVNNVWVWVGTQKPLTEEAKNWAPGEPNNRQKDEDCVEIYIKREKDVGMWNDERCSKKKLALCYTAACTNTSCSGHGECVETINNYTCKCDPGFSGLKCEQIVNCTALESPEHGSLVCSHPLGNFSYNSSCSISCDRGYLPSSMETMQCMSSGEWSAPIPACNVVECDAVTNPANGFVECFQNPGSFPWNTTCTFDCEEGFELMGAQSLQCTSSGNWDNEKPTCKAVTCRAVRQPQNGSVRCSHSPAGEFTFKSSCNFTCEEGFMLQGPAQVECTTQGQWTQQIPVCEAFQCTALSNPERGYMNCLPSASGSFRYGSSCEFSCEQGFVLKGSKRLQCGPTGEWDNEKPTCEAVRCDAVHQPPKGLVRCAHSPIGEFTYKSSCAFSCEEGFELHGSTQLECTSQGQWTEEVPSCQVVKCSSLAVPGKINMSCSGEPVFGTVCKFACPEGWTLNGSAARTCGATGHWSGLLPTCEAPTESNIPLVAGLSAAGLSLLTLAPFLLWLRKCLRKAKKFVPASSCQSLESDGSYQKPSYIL

Consider `O=C(O)CC(O)C(=O)O` (centres undefined), for which the outcome in [1], in [2], in test [3], in test [4], in test [5] and in [6] was inactive. Besides, the outcome in test [7], in [8], in test [9], in test [10], in test [11] and in [12] was inactive. The outcome in [13] was “inactive”; in the test with CD40, CD40 (gene 958), “inactive”; in [14] it was “inactive”; in test [15], “inactive”; in [16] it was “inactive”; in test [17], “inactive”. The result in [18] was inactive.

With `O=C(OC[C@H]1O[C@@H](OC(=O)c2cc(O)c(O)c(OC(=O)c3cc(O)c(O)c(O)c3)c2)[C@H](OC(=O)c2cc(O)c(O)c(OC(=O)c3cc(O)c(O)c(O)c3)c2)[C@@H](OC(=O)c2cc(O)c(O)c(OC(=O)c3cc(O)c(O)c(O)c3)c2)[C@@H]1OC(=O)c1cc(O)c(O)c(OC(=O)c2cc(O)c(O)c(O)c2)c1)c1cc(O)c(O)c(OC(=O)c2cc(O)c(O)c(O)c2)c1`, the outcome in test [1] is “inactive”; in test [8], “inactive”; in test [12], “inactive”; in the test with CD40, CD40 (gene 958), “inactive”; in [14], “inactive”; in test [15], “inactive”. In test [17], the result was inactive. Besides, the AC50 in test [2] is 2.12 µM (active); in test [3], 1.86 µM (active); in [4], 3.31 µM (active); in test [5] it was 6.1 µM (active); in test [6], 4.39 µM (active); in [7], 4.98 µM (active). For the same molecule, the AC50 in [9] is 6.1 µM (active); in test [10] it was 2.92 µM (active); in test [11] it was 3.09 µM (active); in test [13] it was 6.1 µM (active); in test [19], 1.08 µM (active); in test [16], 10 µM (active). Moreover, the AC50 in test [18] is 11 µM (active).

In the case of `Cc1ccc(C)c(O)c1`, the result in test [1], in test [2], in test [3], in [4], in test [5] and in test [6] was inactive. The result in test [7], in [8], in test [9], in [10], in [11] and in [12] was inactive. Further, the outcome is “inactive” in [13]; “inactive” in test [19]; “inactive” with CD40, CD40 (gene 958); “inactive” in test [14]; “inactive” in test [15]; “inactive” in test [16]. The result in test [17] and in test [18] was inactive.

For `C=CCCCCCCCCC(=O)O`, the result in test [1], in [2], in [3], in test [4], in test [5] and in test [6] was inactive. For the same molecule, the outcome in test [7], in test [8], in test [9], in test [10], in [11] and in [12] was inactive. Also, the outcome is “inactive” in test [13]; “inactive” in [19]; “inactive” in the test with CD40, CD40 (gene 958); “inactive” in test [14]; “inactive” in [15]; “inactive” in test [16]. Further, the outcome in test [17] and in [18] was inactive.
